The text below walks through data of PubChem BioAssay (NCI).

A short description of test [1]: NCI Yeast Anticancer Drug Screen. Data for the rad50 strain (AID 155).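 Note: 0% = growth of vehicle-only cultures of the same strain.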 Conditions: S. cerevisiae rad50 strain growth inhibition, active compounds read high. The procedure, abridged:
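Genetically altered yeast (DNA repair pathway); compound treatment; growth inhibition vs vehicle ctrl.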

A short description of test [2]: NCI Yeast Anticancer Drug Screen. Data for the mec2-1 strain (AID 157). Conditions: S. cerevisiae mec2-1 strain, active compounds read high. The procedure, abridged: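 Test agents were screened against the mec2-1 yeast strain, with defined DNA repair or cell cycle alteration. Growth was scored as inhibition against vehicle-only controls.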
A short description of test [3]: NCI Yeast Anticancer Drug Screen. Data for the sgs1 mgt1 strain (AID 161).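 Note: 0% = growth of cultures given vehicle only.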 Particulars: S. cerevisiae sgs1 mgt1 strain, active compounds read high. The procedure, abridged: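 Genetically altered yeast, compound exposure, growth inhibition relative to vehicle.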
A short description of test [4]: NCI Yeast Anticancer Drug Screen. Data for the cln2 rad14 strain (AID 165).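 Note: 0% = growth equal to vehicle treated cultures.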 Conditions: S. cerevisiae cln2 rad14 strain, active compounds read high. The procedure, abridged: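 Growth of compound-exposed yeast (cln2 rad14 genotype) measured and expressed as inhibition relative to vehicle.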
Test [5] in a line: NCI Yeast Anticancer Drug Screen. Data for the bub3 strain (AID 167). Particulars: S. cerevisiae bub3 mutant strain, active compounds read high. The procedure, abridged:
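Yeast carrying a defined mutation is treated with each compound, and growth is compared with that of vehicle-exposed cells to give inhibition.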

Test [6] is described as follows: NCI Yeast Anticancer Drug Screen. Data for the mlh1 rad18 strain (AID 175). Conditions: S. cerevisiae mlh1 rad18 strain growth inhibition, active compounds read high. The procedure, abridged:
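In this whole-cell yeast screen, a strain with altered DNA damage repair is challenged with compound, and its growth is measured against matched vehicle-treated controls.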

Where [7] appears, read: at 5.0 µM (retest, dose inferred, filed as 0.5).
Setting [8] is: at 50.0 µM (retest, dose inferred, filed as 5.0).

About 79,000 compounds went through this panel and 15% of them were active in at least one assay; those are over-represented in the sample as a whole. A number with no mark means an inactive call. Active and inactive are the calls of the source. Cut-off read from the data, not from the text of the source: active = growth inhibition above about 70%; inactive = the rest. Where a SMILES comes first, the peptide text is derived from it. The star is where a group is joined. Trt = c1ccc(C(c2ccccc2)(c2ccccc2)*)cc1; OtBu = CC(C)(C)O*

On to `CCCCCCCCCCCCOC(=O)C[n+]1cccc(C(N)=O)c1`, for which the growth inhibition is -1% in test [1] (setting [7]); 99% (active) in test [1] (setting [8]); 99.8% (active) in test [1] (at 50.0 µM); -4% in test [2] (setting [7]); 99% (active) in test [2] (setting [8]); 99.7% (active) in test [2] (at 50.0 µM). Besides, the growth inhibition is -3% in test [3] (setting [7]); 81% (active) in test [3] (setting [8]); 99.8% (active) in test [3] (at 50.0 µM); -8% in test [4] (setting [7]); 96% (active) in test [4] (setting [8]); 98.2% (active) in test [4] (at 50.0 µM). Moreover, the growth inhibition was -6% in test [5] (setting [7]); 99% (active) in test [5] (setting [8]); 99.6% (active) in test [5] (at 50.0 µM); -4% in test [6] (setting [7]); 99% (active) in test [6] (setting [8]); 99.7% (active) in test [6] (at 50.0 µM).
`O=Cc1ccc(-c2nccc3c2[nH]c2ccccc23)o1`: the growth inhibition in test [1] (setting [7]) is 23%; in test [1] (setting [8]), 35%; in test [1] (at 50.0 µM), 78.2% (active); in test [2] (setting [7]), 15%; in test [2] (setting [8]), 17%; in test [2] (at 50.0 µM), 26.9%. Further, the growth inhibition in test [3] (setting [7]) is 17%; in test [3] (setting [8]), 20%; in test [3] (at 50.0 µM), 19.1%; in test [4] (setting [7]), 12%; in test [4] (setting [8]) it was 16%; in test [4] (at 50.0 µM), 16.1%. Also, the growth inhibition in test [5] (setting [7]) was 24%; in test [5] (setting [8]) it was 14%; in test [5] (at 50.0 µM) it was 8.9%; in test [6] (setting [7]), 21%; in test [6] (setting [8]), 25%; in test [6] (at 50.0 µM), -1.45%.
As to `Cc1cccc(C)c1NC(=O)CSC(N)=O`, the growth inhibition in test [1] (setting [7]) is 4%; in test [1] (setting [8]), 22%; in test [1] (at 50.0 µM), 72.2% (active); in test [2] (setting [7]) it was -1%; in test [2] (setting [8]) it was 24%; in test [2] (at 50.0 µM), 65%. Besides, the growth inhibition in test [3] (setting [7]) was 0%; in test [3] (setting [8]), 22%; in test [3] (at 50.0 µM), 87.2% (active); in test [4] (setting [7]), 5%; in test [4] (setting [8]) it was -1%; in test [4] (at 50.0 µM) it was 56.1%. For the same compound, the growth inhibition in test [5] (setting [7]) is 4%; in test [5] (setting [8]), 42%; in test [5] (at 50.0 µM), 75.5% (active); in test [6] (setting [7]) it was 7%; in test [6] (setting [8]) it was 26%; in test [6] (at 50.0 µM), 73.2% (active).
Regarding `CCC(=NCCCCCCN=C(CC)c1cc(C)cc([N+](=O)[O-])c1O)c1cc(C)cc([N+](=O)[O-])c1O.[Fe]`, the growth inhibition in test [1] (setting [7]) was 10%; in test [1] (setting [8]) it was 46%; in test [1] (at 50.0 µM), 80.9% (active); in test [2] (setting [7]), -10%; in test [2] (setting [8]), 79% (active); in test [2] (at 50.0 µM) it was 72.3% (active). Besides, the growth inhibition in test [3] (setting [7]) is 11%; in test [3] (setting [8]), 35%; in test [3] (at 50.0 µM), 72.2% (active); in test [4] (setting [7]), -7%; in test [4] (setting [8]), 49%; in test [4] (at 50.0 µM), 70.5% (active). The growth inhibition in test [5] (setting [7]) was -1%; in test [5] (setting [8]), 70% (active); in test [5] (at 50.0 µM), 71.7% (active); in test [6] (setting [7]), 11%; in test [6] (setting [8]), 63%; in test [6] (at 50.0 µM), 80.8% (active).
Regarding `CC(C)(C)OC(=O)CNC(=O)C(Cc1ccccc1)NC(=O)C(N)CSC(c1ccccc1)(c1ccccc1)c1ccccc1` (stereo not drawn) (H-Cys(Trt)-Phe-Gly-OtBu; configuration not given here), the growth inhibition in test [1] (setting [7]) is -3%; in test [1] (setting [8]) it was 16%; in test [1] (at 50.0 µM) it was 59.2%; in test [2] (setting [7]), -5%; in test [2] (setting [8]), 53%; in test [2] (at 50.0 µM) it was 82.2% (active). The growth inhibition in test [3] (setting [7]) was 0%; in test [3] (setting [8]), 41%; in test [3] (at 50.0 µM), 76.5% (active); in test [4] (setting [7]), -5%; in test [4] (setting [8]), 48%; in test [4] (at 50.0 µM), 41.3%. In addition, the growth inhibition in test [5] (setting [7]) was 1%; in test [5] (setting [8]) it was 34%; in test [5] (at 50.0 µM), 17.9%; in test [6] (setting [7]) it was -3%; in test [6] (setting [8]) it was 45%; in test [6] (at 50.0 µM), 73.3% (active).
Take `O=C(Nc1cccc(C(F)(F)F)c1)O/N=C(/Cl)CCl`: the growth inhibition in test [1] (setting [7]) was 3%; in test [1] (setting [8]), 100% (active); in test [1] (at 50.0 µM), 88.5% (active); in test [2] (setting [7]) it was -19%; in test [2] (setting [8]), 100% (active); in test [2] (at 50.0 µM) it was 91.7% (active). Moreover, the growth inhibition in test [3] (setting [7]) is -51%; in test [3] (setting [8]), 99% (active); in test [3] (at 50.0 µM), 84.7% (active); in test [4] (setting [7]), -8%; in test [4] (setting [8]), 100% (active); in test [4] (at 50.0 µM), 90.5% (active). The growth inhibition in test [5] (setting [7]) is -38%; in test [5] (setting [8]), 100% (active); in test [5] (at 50.0 µM), 88.8% (active); in test [6] (setting [7]) it was -9%; in test [6] (setting [8]), 100% (active); in test [6] (at 50.0 µM) it was 84.2% (active).
For `O=C1C=CC(=O)c2nc3ccccc3nc21`, the growth inhibition in test [1] (setting [7]) was 5%; in test [1] (setting [8]), 98% (active); in test [1] (at 50.0 µM), 85.3% (active); in test [2] (setting [7]) it was 2%; in test [2] (setting [8]) it was 99% (active); in test [2] (at 50.0 µM) it was 83.2% (active). The growth inhibition is 1% in test [3] (setting [7]); 98% (active) in test [3] (setting [8]); 50.6% in test [3] (at 50.0 µM); -1% in test [4] (setting [7]); 99% (active) in test [4] (setting [8]); -16.7% in test [4] (at 50.0 µM). Besides, the growth inhibition in test [5] (setting [7]) is -1%; in test [5] (setting [8]), 98% (active); in test [5] (at 50.0 µM), 90.1% (active); in test [6] (setting [7]), 16%; in test [6] (setting [8]), 97% (active); in test [6] (at 50.0 µM), 91% (active).
Consider `OC(CN1CCC(c2ccccc2)CC1)c1ccc(Br)cc1` (configuration not stated), for which the growth inhibition in test [1] (setting [7]) is 57%; in test [1] (setting [8]), 74% (active); in test [1] (at 50.0 µM), 87.7% (active); in test [2] (setting [7]) it was 32%; in test [2] (setting [8]), 53%; in test [2] (at 50.0 µM), 61.2%. Moreover, the growth inhibition was 66% in test [3] (setting [7]); 64% in test [3] (setting [8]); 83.2% (active) in test [3] (at 50.0 µM); 64% in test [4] (setting [7]); 77% (active) in test [4] (setting [8]); 76.8% (active) in test [4] (at 50.0 µM). Also, the growth inhibition is 58% in test [5] (setting [7]); 93% (active) in test [5] (setting [8]); 82.7% (active) in test [5] (at 50.0 µM); 80% (active) in test [6] (setting [7]); 91% (active) in test [6] (setting [8]); 80.5% (active) in test [6] (at 50.0 µM).
With `COC(=O)C1=C(C)NC(C)=C(C(=O)OC)C1c1ccc(NCc2ccccc2)c([N+](=O)[O-])c1`, the growth inhibition in test [1] (setting [7]) is 4%; in test [1] (setting [8]), 59%; in test [1] (at 50.0 µM) it was 16.9%; in test [2] (setting [7]), 0%; in test [2] (setting [8]), 53%; in test [2] (at 50.0 µM) it was 3.65%. Also, the growth inhibition in test [3] (setting [7]) was -1%; in test [3] (setting [8]), 73% (active); in test [3] (at 50.0 µM), 12.3%; in test [4] (setting [7]) it was 0%; in test [4] (setting [8]), 74% (active); in test [4] (at 50.0 µM), 0.55%. Also, the growth inhibition is 1% in test [5] (setting [7]); 68% in test [5] (setting [8]); 6.45% in test [5] (at 50.0 µM); 0% in test [6] (setting [7]); 71% (active) in test [6] (setting [8]); 40.1% in test [6] (at 50.0 µM).
